D3 ag – activates the human D3 dopamine receptor | P35462 | D3R DiscoveRx beta-arrestin cells, luminescence, 90 min | 410,000 compounds, 0.58% hits | max activation, %; in the data active means max activation above about 30%; further: 0% is about no effect
Target sequence (P35462 whole entry, looked up): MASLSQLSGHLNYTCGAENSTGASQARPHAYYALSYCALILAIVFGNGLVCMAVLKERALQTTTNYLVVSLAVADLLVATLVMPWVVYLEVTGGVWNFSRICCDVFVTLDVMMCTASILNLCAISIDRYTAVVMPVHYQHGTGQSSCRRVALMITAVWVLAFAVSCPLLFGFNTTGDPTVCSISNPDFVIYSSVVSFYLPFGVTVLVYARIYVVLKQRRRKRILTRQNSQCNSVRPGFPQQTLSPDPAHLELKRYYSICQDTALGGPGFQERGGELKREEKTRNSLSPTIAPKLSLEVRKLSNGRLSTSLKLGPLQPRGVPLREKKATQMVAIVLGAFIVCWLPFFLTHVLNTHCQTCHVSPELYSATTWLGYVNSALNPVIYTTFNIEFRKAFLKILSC
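Agonist-mode cell screen: cells plated at 1500/well and incubated overnight at 37 °C, then exposed to library compounds for 90 min at 37 °C. Detection reagent was added for 30–60 min at room temperature, and luminescence was read.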
DRD3 antagonist – antagonists of human D3 dopamine receptor | P35462 | D3R cells, DiscoveRx beta-arrestin luminescence, antagonist mode; active compounds read low | max response, negative = inhibition, % | 360,000 compounds, 2.5% hits | AID 652054; in the data active means max response below about -50%; inconclusive means no clear call, values can overlap the other calls; further: on the % scale 0 is the no-effect control and ±100 the full control effect
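Cells expressing the human receptor were seeded at 1500 cells/well, incubated overnight at 37 degrees C in 5% CO2, then exposed to library compounds with dopamine controls for 90 minutes at 37 degrees C before luminescent detection.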
HepG2 viability – kills HepG2 cells in TGF-b inhibitor counter-screen | Potency, µM (titrated, usually from 46.1 µM), without a hit: top-dose activity change, negative = cytotoxicity, most hits filed as cytotoxic | HepG2 CAGA-GFP viability, ATP luminescence, 18 h | 410,000 compounds, 0.76% hits; further: potency means the concentration at half of the fitted maximal effect
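HepG2 CAGA-GFP cells (1000/well, DMEM with 1% FBS) received compound, then TGF-beta at 500 pg/mL final, and were incubated 18 hours at 37 degrees C. Viability was read by CellTiter-Glo luminescence. Media-only wells were set as complete cell-killing and DMSO as no toxicity.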
ATXN viability – viability counter-screen for ATXN expression inhibitors. S2 cells (HEK-293 line with an ATXN2-luciferase reporter) viability, CellTiter-Fluor protease fluorescence, 24 h. Potency, µM (titrated, usually from 56.7 µM), usual class: cytotoxic. 400,000 compounds, 0.49% hits. AID 651635; further: potency means the concentration at half of the fitted maximal effect; nearly all actives have a fitted effect of over 40% in size
ATXN2 expr inh – ATXN2 expression inhibition. AID 1745845. 360,000 compounds, 0.72% hits. HEK-293 ATXN2-luciferase reporter, luminescence, 24 h. Potency, µM (highest dose often 57 µM), for inactives: at the highest dose activity change, negative = inhibition, usual class: inhibitors; further: potency means the concentration at half of the fitted maximal effect; on the % scale 0 is the no-effect control and ±100 the full control effect; nearly all actives have a fitted effect of over 55% in size
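qHTS (up to 57 uM final) was run with 24 h compound exposure of reporter cells at 37 °C. Each well was multiplexed: SteadyGlo luminescence measured ATXN2-luciferase expression after a fluorogenic Gly-Phe-AFC viability readout (25 uM final).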
TGFb SMAD3 inh – blocks TGF-b signaling; HepG2 CAGA-GFP TGF-b/SMAD3 reporter, GFP fluorescence, 18 h; TGF-beta stimulated, 500 pg/mL final; Potency, µM (series often up to 46.1 µM), inactives show at the highest dose activity, negative = inhibition, actives largely listed as inhibitors; 410,000 compounds, 1.2% hits; AID 588855; further: potency means the concentration at half of the fitted maximal effect; on the % scale 0 is the no-effect control and ±100 the full control effect; nearly all actives have a fitted effect of over 65% in size
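Cell-based qHTS in HEPG2 carrying a CAGA-GFP Smad reporter; compounds added before 500 pg/mL final TGF-beta, 18 h incubation at 37 degrees C, GFP fluorescence quantified per cell by imaging cytometry.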
An asterisk follows results filed as active; i = inactive; ? = inconclusive; . = not tested or not shown. Most compounds without a hit are left out; they make up all but 4.8% or so of the library. Unless noted, the call rests on the fitted dose curve; in most records, active means well fitted curve in the direction sought with a large enough effect; inconclusive means small, poorly fitted or top-dose-only effect, or another doubt; inactive means no such curve, though single readings can be large; an effect the other way counts as inactive or inconclusive.

SMILES | D3 ag | DRD3 antagonist | HepG2 viability | ATXN viability | ATXN2 expr inh | TGFb SMAD3 inh
CC(=O)C1CCN(Cc2ccccc2)CC1 | -5 | 13 | -14% | i | -8% | 40%
Cc1ccccc1C(=O)NC(=S)Nc1ccc(S(=O)(=O)N(C)c2ccccc2)cc1 | 3 | -25 | 7% | i | 2% | 8%
CCOc1ccccc1CNC(=O)c1cc2c(=O)n(Cc3ccccc3)ccc2nc1C | -4 | . | -24% | i | ? | ?
CCN(CC)S(=O)(=O)c1cc(-c2nnc(-c3ccc(Br)cc3)o2)ccc1Br | -10 | -65* | -3% | i | -26% | 3%
CCN(CC)c1ccc(NC(=O)Cn2nnc(-c3cccc(OC)c3OC)n2)c(C)c1 | 31* | 16 | -3% | i | 0% | -2%
Cc1nc(SCc2nc3ccc(Br)cc3[nH]2)c2oc3ccccc3c2n1 | . | . | -10% | i | -31% | ?
CCOC(=O)Cc1ccc(NC(=O)N2CCOc3ccc(C)cc32)cc1 | -10 | . | -12% | . | . | ?
Cc1ccc(NC(=O)c2cc(S(=O)(=O)N3CCCCC3)c[nH]2)cc1N(C)C | -13 | . | 0% | i | -1% | 1%
CC(C)(C)NCCOCCOc1ccccc1-c1ccccc1 | -37 | 9 | -5% | i | -12% | -7%
CCC(CO)Oc1cc(NCc2ccncc2)c2ncn(C(C)C)c2c1 (stereo not given) | 56* | 1 | 4% | i | 2% | 15%
Cc1ccc(-c2ccc(/C=N/N=C3/NC(=O)C(CC(=O)O)S3)o2)c([N+](=O)[O-])c1 (stereo not given) | -3 | -79* | 2% | i | -5% | 1%
Cc1cc(C)c2ccc(N)nc2c1O | -3 | 7 | -36% | . | ? | -14%
O=C(Cn1nc2c(cc1=O)CCCC2)NCc1ccccc1Cl | -3 | . | 1% | . | . | 5%
C(=C\c1ccnc2ccccc12)/c1ccc(N2CCOCC2)cc1 | . | . | -6% | . | . | -22%
CN(/N=C/c1ccc(O)cc1O)c1ncc(C(F)(F)F)cc1Cl | -21 | -2 | 13µM* | ? | -28% | ?
COc1ccc(-c2onc(C)c2C)cc1S(=O)(=O)NCC1CCN(Cc2cc(C)ccc2C)CC1 | -25 | . | 16µM* | . | . | ?
c1ccc2c(Nc3nc(N4CCOCC4)c4ccccc4n3)cccc2c1 | -5 | 2 | -39% | i | ? | 25µM*
CCc1ccc2occ(CC(=O)Nc3c(C(=O)Nc4ccc(C)cc4)oc4ccccc34)c2c1 | 11 | . | 16µM* | i | 27% | 13%
Fc1ccccc1CN1CCC(Cc2ccccc2)CC1 | -16 | -79* | 1% | i | -24% | 0%
O=C(Nc1cccc2c(=O)cc(-c3nn[nH]n3)oc12)c1ccc(OCCCCc2ccccc2)cc1 | -10 | . | . | i | 31% | .
C=C(C)COc1ccc(-c2nc(N)ncc2Oc2ccc(OC)cc2)c(O)c1 | 1 | ? | 11µM* | i | -12% | ?
O=C(CCN1C(=O)c2ccccc2C1=O)NCc1ccco1 | 0 | 14 | 0% | i | 2% | -9%
Cc1cc(C)c(S(=O)(=O)NCCc2sc3nc(-c4ccc(F)cc4)nn3c2C)c(C)c1 | 15 | . | -50% | . | . | 11µM*
CC(C)C1=CC(=Nc2ccc(S(N)(=O)=O)cc2)C=C(C(C)C)C1=O | 9 | 2 | 11µM* | i | -17% | ?
Cc1ccc2nc(-c3cccc(N)c3)oc2c1 | 5 | 9 | -39% | i | -24% | -10%
O=C(NCc1cccnc1)c1cnn(-c2ncc3c(n2)-c2ccccc2CCC3)c1C1CC1 | . | . | . | i | . | .

Compound activity deposited in PubChem BioAssay by National Center for Advancing Translational Sciences (NCATS).
